Screens as filed in PubChem BioAssay.
The list is not random: actives were taken first. Their share in the collection is about 2.3%.
M1 PAM = potentiates human M1 receptor response to acetylcholine; CHO-K1 hM1, Fluo-8 calcium fluorescence, ACh EC20; 0% = ACh EC20, 100% = maximal ACh; P11229; 360,000 compounds, 0.088% hits; activation, % at 3 µM; in the data active means activation above about 19%, passing the limit was not always enough
Target sequence (P11229 whole entry, looked up): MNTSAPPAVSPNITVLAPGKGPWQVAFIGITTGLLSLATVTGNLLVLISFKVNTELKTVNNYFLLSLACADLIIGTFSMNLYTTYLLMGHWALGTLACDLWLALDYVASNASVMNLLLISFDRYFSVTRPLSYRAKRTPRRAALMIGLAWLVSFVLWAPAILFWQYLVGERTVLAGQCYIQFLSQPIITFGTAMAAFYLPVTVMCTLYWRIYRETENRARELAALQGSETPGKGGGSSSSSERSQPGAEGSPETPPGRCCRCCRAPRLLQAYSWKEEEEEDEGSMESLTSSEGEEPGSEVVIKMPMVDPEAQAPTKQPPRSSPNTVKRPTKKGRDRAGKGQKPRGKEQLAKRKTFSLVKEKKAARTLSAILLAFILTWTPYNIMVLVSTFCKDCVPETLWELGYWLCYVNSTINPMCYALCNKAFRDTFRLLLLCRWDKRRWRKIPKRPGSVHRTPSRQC
CHRM1 agonist = human M1 muscarinic receptor agonism; P11229; CHO-K1 hM1, Fluo-8 calcium fluorescence, agonist mode; 0% DMSO, 100% acetylcholine EC100; activation, % at 3 µM; 360,000 compounds, 0.33% hits; AID 588814;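 active means activation above the run's mean compound activation plus 3 SD, cut at about 16% in these data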;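 further: peak over basal fluorescence ratio within a 140 s kinetic read after compound addition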
CHO-K1 Ca antag = M1 antagonist counterscreen hit in parental CHO-K1 cells. 360,000 compounds, 0.6% hits. inhibition, % at 3 µM. ATP-induced calcium, Fluo-8 fluorescence;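 active means inhibition above a per-plate cutoff, the plate's mean sample inhibition plus 3 SD, cut at about 24% in these data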;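 further: 0% = DMSO plus EC80 ATP and 100% = DMSO alone without ATP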
M1 ag parental = M1 agonist counterscreen hit in parental CHO-K1 cells; AID 602248; Fluo-8 calcium fluorescence; scaled to maximal ATP response, vehicle zero; 360,000 compounds, 0.48% hits; activation, % at 3 µM; in the data active means activation above about 15%;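 further: untransfected CHO-K1 host cells lacking M1 receptor as counterscreen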
CHRM1 antagonist = human CHRM1 antagonism; 360,000 compounds, 1.3% hits; CHO-K1 hM1, Fluo-8 calcium fluorescence, ACh EC80 antagonist; inhibition, % at 3 µM; P11229;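 active means percent inhibition above its own plate's cutoff, namely the mean of that plate's compound wells plus 3 SD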;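 further: peak over basal fluorescence ratio during 140 s after agonist addition; 0% = ACh EC80 plus DMSO and 100% = DMSO alone without agonist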
M1 PAM parental = M1 PAM counterscreen hit in parental CHO-K1 cells; AID 602247; 360,000 compounds, 0.02% hits; ATP EC20, Fluo-8 calcium fluorescence; 0% at ATP EC20, 100% at ATP max; activation, % at 3 µM;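 active means activation above the run cutoff, the mean activation of all test compounds plus 3 SD, cut at about 40% in these data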;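 further: peak over basal fluorescence ratio in a 140 s read after ATP addition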
Numbers without * were called inactive; . = no result given.

SMILES	M1 PAM	CHRM1 agonist	CHO-K1 Ca antag	M1 ag parental	CHRM1 antagonist	M1 PAM parental
CC(=O)c1ccc(NC(=S)NC(C)CCc2ccccc2)cc1 (stereo unspecified)	-3.9	2.2	-0.8	15.4*	18.7	3.4
COc1ccc(/C=N/N=C2/NC(=O)C(CC(=O)O)S2)cc1OS(=O)(=O)c1ccccc1 (stereo unspecified)	3.9	-2.3	-7.8	-0.3	-6.2	2.7
COc1ccc(-c2oc(NC(=O)CCl)c(C#N)c2-c2ccc(OC)cc2)cc1	12.2	6.7	-12.8	0.2	46.2*	-0.5
Cc1cccc(NC(=O)c2nc[nH]c2C(=O)NCCCCCNC(=O)OC(C)(C)C)c1	9.6	-2.6	-13.7	0.6	-20.4	12.3
Cc1noc(/C=C/N(C)C)c1S(=O)(=O)N1CCCC(C(=O)Nc2ccccc2F)C1 (stereo unspecified)	18.9	3.1	13.2	0.6	-4.5	-14.7
Cc1noc(C)c1NC(=O)N(C)C[C@H]1OCCCC[C@@H](C)Oc2ccc(NC(=O)c3ccccc3)cc2C(=O)N([C@H](C)CO)C[C@@H]1C	-13.7	17.0*	5.5	-0.2	5.8	-6.5
COc1ccccc1N1CCN(C(=O)CC(NC(=O)c2ccccc2Cl)c2ccccc2)CC1 (stereo unspecified)	9.7	-3.6	-3.1	2.3	-13.8	13.1
CCN(C(=O)CN1CCN(S(=O)(=O)c2cc(Cl)ccc2Cl)CC1)c1c(N)n(Cc2ccccc2)c(=O)[nH]c1=O	4.5	-3.5	-8.0	-0.1	-2.5	16.9
COc1ccc(NC(=S)NCCSc2ccc(Cl)cc2)c(OC)c1	13.7	5.7	23.8*	0.1	-20.0	-2.0
COC(=O)C1CCN(C(=O)COC(=O)CSc2ccc(C(N)=O)cc2[N+](=O)[O-])CC1	5.1	-0.8	-5.5	0.4	-16.7	7.2
CC1=NN(c2ccccc2)C(=O)/C1=C\C=C1/N(C)c2ccccc2C1(C)C	-12.2	22.9*	13.6	32.0*	25.9*	-1.5
O=C(NC(=S)Nc1ncccn1)c1ccc(Cl)cc1Cl	10.0	-6.0	-3.8	20.6*	-6.6	12.3
COc1ccc(C)c(NC(=O)NCCc2cnc[nH]2)c1	7.8	-1.2	-5.2	0.4	3.1	11.1
C[C@H]1CN([C@@H](C)CO)C(=O)CCCn2nncc2CO[C@@H]1CN(C)S(=O)(=O)c1ccc(-c2ccccc2)cc1	-2.1	-11.2	2.1	-0.3	-9.9	4.0
Cc1noc(C)c1C(=O)OCC(=O)Nc1ccccc1C(=O)NC(C)c1ccccc1 (stereo unspecified)	3.1	-1.2	-17.2	2.9	-0.7	48.9*
CCOC(=O)c1ccc(NC(=S)N2CCCC(C(=O)OCC)C2)cc1 (stereo unspecified)	-37.1	75.7*	13.2	0.0	69.4*	-13.7
O=C1CC(=C(c2ccccc2)c2ccccc2)C(=O)N1CCCCN1CCN(c2ccccc2)CC1	-22.4	-5.0	-13.5	-0.3	72.8*	14.6
Cc1sc2nc(CN3CCOCC3)nc(N3CCOCC3)c2c1C	8.4	-4.2	1.3	0.0	-12.4	14.3
O=C(NC(=S)NCCC1=CCCCC1)c1cncc(Br)c1	-1.9	-8.0	-8.0	15.8*	-4.3	13.3
Cc1cc(C)c(NC(=O)CN(C)CC(=O)Nc2cccc(S(=O)(=O)N(C)c3ccccc3)c2)c(C)c1	-13.8	-0.7	-9.2	8.8	36.2*	-1.2
CSC(=Nc1ccccc1)N=C(SCc1ccccc1)N(C)C	-25.4	1.9	18.2	8.9	49.0*	5.7
CCC(C)C(CO)NCCCn1cnc2c(OC)ncnc21 (stereo unspecified)	-14.9	-1.2	-2.7	0.2	20.8*	11.0
CCOc1cc(S(=O)(=O)NCc2cccs2)ccc1Cl	-11.9	-4.0	11.3	0.5	-4.1	-1.1
COCCCNC(=O)C[C@@H]1C[C@@]2(C(=O)OC)CCCCC=C2N(Cc2ccco2)C1=O	.	.	-14.2	0.3	.	11.2
CC1CCCCN1CC(=O)Nc1ccc(Oc2ccccc2)cc1 (stereo unspecified)	-25.2	-6.3	-5.3	1.4	68.7*	15.8
SMILES	M1 PAM	CHRM1 agonist	CHO-K1 Ca antag	M1 ag parental	CHRM1 antagonist	M1 PAM parental
COc1ccc(C2c3[nH]c4ccccc4c3CCN2C(=O)c2ccccc2C(C)=O)c(F)c1 (stereo unspecified)	12.3	-2.2	2.2	2.9	-21.5	8.8
Cc1ccc(Cc2c(C)nc3nc(SCC(=O)NCCCN4CCCC4)nn3c2C)cc1	-24.9	-11.7	-14.4	0.9	28.8*	10.2
CCOc1ccc(/C=N/OCC(=O)NCc2ccc3c(c2)OCO3)cc1OC	-8.3	-1.3	-2.2	4.5	10.0	-7.4
NNC(=O)C(=O)Nc1ccc(Cl)c(Cl)c1	10.2	-2.3	-5.4	0.7	-22.9	3.9
C=COC(=O)CSc1snc(SCC(=O)OC)c1C#N	6.2	-4.1	-5.7	0.1	-8.8	11.2
On1ccccc1=S	0.2	1.0	24.5*	2.8	-1.3	17.7
COCc1c(C(=O)OCC(=O)N2CCCC2=O)oc2ccccc12	19.2	-2.2	-0.1	0.1	-17.5	8.0
CN1CCN(C(=O)CSc2nc(-c3ccncc3)ccc2C#N)CC1	-9.8	-4.1	19.1	1.5	25.9*	-1.1
COc1ccc(CNC(=O)COC(=O)c2cc3ccccc3o2)cc1	-12.8	-1.6	20.9	0.2	28.9*	-20.5
CC1CCCN(CC(=O)Nc2cc(S(=O)(=O)N3CCOCC3)ccc2N2CCCC2)C1 (stereo unspecified)	-20.7	-8.1	-7.0	0.3	38.0*	-1.6
NC(CC(=O)NC(c1ccccc1)(c1ccccc1)c1ccccc1)C(=O)O (stereo unspecified)	8.8	-6.4	2.7	0.0	-6.6	7.1
COc1ccc(C(=O)N2c3ccc(F)cc3CCC2C)cc1OC (stereo unspecified)	-3.8	-4.5	15.5	0.1	7.3	-5.8
COc1ccc(C(C)C)cc1-c1cncc(NC(C)=O)n1	1.3	-6.5	-9.0	0.2	-13.3	-6.3
O=C(NCC1CCCO1)C(Cc1ccccc1)N1C(=O)C2C3C=CC(C4CC34)C2C1=O (stereo unspecified)	10.2	-5.9	-12.6	3.6	-3.1	22.6
Nc1ccc2c(c1)Cc1cc([N+](=O)[O-])ccc1-2	-12.1	5.1	13.4	26.4*	19.7	9.3
O=C(Nc1cnc2ccccn2c1=O)c1ccc(Cl)cc1	0.0	-3.4	-9.6	-0.2	4.4	-5.2
CC(C)=CCc1c(O)cc2oc3c(CC=C(C)C)c(O)c(O)c(CC=C(C)C)c3c(=O)c2c1O	-13.1	-0.5	24.6*	4.9	16.9	-7.3
COc1cc2c(cc1OC)CN(C(=S)Nc1ccccc1Cl)CC2	0.2	2.0	9.1	16.7*	3.5	-3.2
Cc1c2cnn(CC(=O)NCCCN3CCCCC3)c(=O)c2c(C)n1Cc1ccccc1	-7.1	-11.5	1.7	-0.1	6.5	1.4
CN(CC(=O)NCCc1ccccc1)Cc1ccco1	1.1	-6.3	-13.3	0.3	-4.1	10.5
